Source: PubChem BioAssay (several laboratories)
Compounds with a hit are over-represented: about 4.7% of the library has one in this group of screens.
FBA Mtb inh – inhibits M. tuberculosis FBA enzyme; hit rate 2.3% among 360,000; purified M. tuberculosis FBA, fluorescence read-out; P9WQA3; inhibition, % at 1 µM; AID 588726; in the data active means inhibition above about 27%;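 further: 0% = vehicle and 100% = reference inhibitor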
CCHFV vOTU inh – CCHFV vOTU protease inhibition; Pep-AMC fluorescence; inhibition, % at 11.5 µM; hit rate 0.55% among 370,000; AID 651958; further: 0% = vehicle wells with enzyme and 100% = no enzyme wells
GDH-TPI inh – GDH-TPI coupled enzyme inhibition counter-screen | GDH-TPI coupled enzyme counterscreen, NADH absorbance | inhibition, % at 4.8 µM | hit rate 1.2% among 360,000;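 further: 0% = DMSO wells and 100% = wells lacking the enzyme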
VHR inh abs – DUSP3 (human) phosphatase inhibition | inhibition, % at 13.3 µM | hit rate 0.52% among 290,000 | AID 1654 | recombinant VHR phosphatase, pNPP absorbance; in the data active means inhibition above about 50%
Target sequence (P51452 whole entry, looked up): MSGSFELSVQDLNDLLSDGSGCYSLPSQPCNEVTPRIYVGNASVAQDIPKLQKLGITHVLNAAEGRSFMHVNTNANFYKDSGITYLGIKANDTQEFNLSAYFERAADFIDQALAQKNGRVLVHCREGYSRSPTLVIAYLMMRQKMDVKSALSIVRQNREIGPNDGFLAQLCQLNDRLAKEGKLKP
RecA splice inh – blocks M. tuberculosis RecA intein splicing; P9WHJ3; cell-free RecA intein splicing, fluorescence; inhibition, % (no concentration beside the values); hit rate 0.75% among 290,000; in the data active means inhibition above about 30%;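 further: 0% = vehicle wells and 100% = reference inhibitor control wells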
3CLpro inhibitor – SARS-CoV 3CLpro protease inhibition; P0C6X7; recombinant SARS-CoV 3CLpro, quenched FRET peptide cleavage; inhibition, % at 6 µM; hit rate 0.14% among 290,000; AID 1706; in the data active means inhibition above about 12%
Starred values were filed as active, the others as inactive; . = not tested or not shown; + = active, no number. Unless noted, no stated cut-off is given here; in the data, active means inhibition above about 30%; inactive means the rest.

SMILES | FBA Mtb inh | CCHFV vOTU inh | GDH-TPI inh | VHR inh abs | RecA splice inh | 3CLpro inhibitor
COc1ccc(CN2CCOCC2)cc1 | -3 | -1 | 14 | 52* | 4 | 4
CC(=O)NCCn1c(SCC(=O)OCc2ccccc2)nc2ccccc2c1=O | 1 | -4 | -5 | 22 | 2 | -6
CCOc1ccc(C2C(C(=O)OC)=CN(CCOC)C=C2C(=O)OC)cc1 | + | -296 | 8 | 20 | -250 | -2
COc1ccc(CCNc2c(C)c(C)nc3ncnn23)cc1 | 2 | -11 | 5 | 54* | 1 | -1
Cc1ccc(C(=O)Nc2ccc(O)c(C(=O)O)c2)o1 | 7 | 4 | 6 | 4 | -1 | 1
O=C1c2ccc([N+](=O)[O-])cc2C(=O)N1Cc1cccnc1 | -1 | 5 | 4 | 52* | -6 | 2
Fc1ccc(-c2ccc(/C=N/n3cnnc3)o2)cc1 | 4 | 21 | 41* | 16 | 3 | -4
CC1(C)CC(=O)N(CC(=O)N2CCN(c3ccc(F)cc3)CC2)c2ccccc2S1(=O)=O | . | -8 | . | . | . | .
O=S(=O)(c1cccs1)N1CN(Cc2cccs2)c2nc3ccccc3nc21 | 103* | -1 | 17 | 10 | -1 | 0
Cc1oc2c(CN3CCCC3)c(O)ccc2c(=O)c1-c1ccc(Cl)cc1 | 86* | -79 | 26 | 14 | -1 | 1
Cn1ncc(Br)c1NC(=O)c1cc(Cl)cc(Cl)c1 | 0 | . | -8 | 10 | 0 | -3
O=C(O)c1ccc(C2SCC(=O)N2Cc2ccccc2)cc1 (stereo unspecified) | -4 | -1 | -8 | -10 | -2 | 0
CC1(C(=O)NC2CCN(Cc3ccccc3)CC2)CCN1Cc1cc2ccccc2o1 (stereo unspecified) | 0 | -5 | 9 | . | . | .
O=C(Nc1ccccc1C(=O)O)c1cccc(NC(=O)c2ccco2)c1 | 1 | 15 | 1 | -2 | -4 | 0
CN1CCN(C(=O)CCCN2C(=O)/C(=C/c3ccccc3)SC2=S)CC1 | 0 | 5 | 10 | 29 | 6 | 2
COc1ccc(C(=O)CNc2ccc(C)cc2C)cc1 | -3 | 7 | 10 | 29 | 2 | 3
O=C(NCc1ccncc1)[C@@H]1CCCN1C(=O)[C@H]1CCCN1C(=O)c1ccccc1 | . | 4 | . | . | . | .
COc1ccc(/C=N/NC(N)=S)cc1OC(=O)c1cccc2ccccc12 | 1 | 5 | 34* | 27 | 11 | -3
CC1(C(=O)N2CCC(CO)(Cc3cccc(C(F)(F)F)c3)CC2)CC1 | 3 | -10 | -1 | -2 | 1 | 1
O=C(OCC(=O)N1CCN(C(=O)c2ccco2)CC1)c1cccc(S(=O)(=O)N2CCc3ccccc32)c1 | -2 | -2 | 1 | 22 | 2 | 7
CCN1C[C@@H]2[C@@H]3C(=O)N(Cc4ccccc4)C(=O)[C@@H]3[C@](CC)(C1=O)N2C(=O)c1ccc(Cl)cc1 | . | -3 | . | . | . | .
Cc1ccc(S(=O)(=O)N/N=C\c2ccc3c(c2)OCO3)cc1 | 1 | 2 | 17 | 13 | 0 | -1
O=C(O)c1cc(N/N=C/C=C/c2ccccc2[N+](=O)[O-])ccc1Cl | -9 | 6 | 38* | 37 | -1 | 4
CCC1=NN2C(=N)/C(=C\c3cccn3-c3c(C)cccc3C)C(=O)N=C2S1 | 5 | 17 | 44* | 10 | 0 | 5
N#Cc1c(-c2ccccc2Cl)c2c([nH]c1=O)-c1ccccc1OC2 | + | -264 | 27 | -14 | -287 | 4
SMILES | FBA Mtb inh | CCHFV vOTU inh | GDH-TPI inh | VHR inh abs | RecA splice inh | 3CLpro inhibitor
CC(C)(C)NC(=O)Nc1nnc(SCC(=O)NC2CCCCC2)s1 | -3 | 11 | 3 | . | -1 | .
O=c1cc(CN2CCN(Cc3ccccc3)CC2)c2ccc(O)c(O)c2o1 | 5 | -8 | 12 | 26 | -7 | 1
CC(=NNc1ccccc1)C(C)=NNc1ccccc1 | -1 | -3 | 8 | . | . | .
CCOc1ccc(CN(C)C(=O)CN2C(=O)NC(c3ccccc3)(c3ccccc3)C2=O)cc1 | -3 | 7 | 0 | . | . | .
CCOC(=O)/C(=N\Nc1ccccc1)P(=O)(c1ccccc1)c1ccccc1 | 2 | 4 | 51* | -20 | 9 | 3
C=C(C)Cc1c(C)c(C#N)c2[nH]c3ccccc3n2c1=O | + | -81 | -1 | -12 | -1 | 2
COC(=O)[C@@]1(Sc2ccc(C)cc2)CC(=O)N[C@@H]1c1ccco1 | . | 6 | . | . | . | .
COc1ccc(CC(=O)Nc2ccc(C(=O)O)cc2NC(=O)Cc2ccc(OC)cc2)cc1 | 0 | -15 | -1 | 57* | -2 | 0
CC(C)(C)NS(=O)(=O)c1cnc(Cl)c(Cl)c1 | 1 | -2 | 9 | 33 | -7 | 1
